# The list shows a part of the results. No count for the full screen is at hand.
# Biological target: furin, P09958
# Assay: furin cleavage Z-score vs untreated control; higher = more cleavage, active = 3.5 or more, inactive = 1 or less, 8 variable residues between constant flanks
# Method in brief: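 Purified furin digested bead-held 8-mer peptide–cDNA fusions at 1:10 enzyme:substrate in 0.01 ml of 50 mM HEPES pH 7.5 with CaCl2 and NaCl for 7.5, 15 or 30 min. The cleavage Z-score compares sequencing counts of released DNA with furin-free reactions on a log scale, with lowess adjustment and median absolute deviation scaling.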
# Chain of furin, P09958 (P09958 whole entry): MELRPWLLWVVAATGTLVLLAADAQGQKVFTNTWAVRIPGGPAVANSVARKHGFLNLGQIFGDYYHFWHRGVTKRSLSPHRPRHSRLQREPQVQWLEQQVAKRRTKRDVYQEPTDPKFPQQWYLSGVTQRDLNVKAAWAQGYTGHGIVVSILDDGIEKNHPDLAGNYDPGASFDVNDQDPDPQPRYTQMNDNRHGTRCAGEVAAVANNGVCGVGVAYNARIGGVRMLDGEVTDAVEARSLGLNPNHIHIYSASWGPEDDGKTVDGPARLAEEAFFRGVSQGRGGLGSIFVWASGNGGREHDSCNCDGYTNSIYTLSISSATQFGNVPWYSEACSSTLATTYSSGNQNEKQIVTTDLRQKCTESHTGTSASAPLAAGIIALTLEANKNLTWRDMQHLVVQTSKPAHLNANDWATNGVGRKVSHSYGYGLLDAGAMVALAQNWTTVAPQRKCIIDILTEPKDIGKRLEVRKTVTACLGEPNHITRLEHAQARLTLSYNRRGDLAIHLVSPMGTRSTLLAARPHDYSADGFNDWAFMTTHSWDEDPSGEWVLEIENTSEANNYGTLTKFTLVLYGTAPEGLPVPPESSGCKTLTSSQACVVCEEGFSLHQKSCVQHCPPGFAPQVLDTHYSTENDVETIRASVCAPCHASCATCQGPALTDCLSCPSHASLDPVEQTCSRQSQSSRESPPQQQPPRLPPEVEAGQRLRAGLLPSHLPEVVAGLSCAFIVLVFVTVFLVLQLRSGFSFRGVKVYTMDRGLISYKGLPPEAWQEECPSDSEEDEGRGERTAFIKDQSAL
Sequence,furin cleavage Z-score (7.5 min),furin cleavage Z-score (15 min),furin cleavage Z-score (30 min)
CATTPRSGSWAGNASASA [HC50],0.195 (inactive),-0.703 (inactive),-1.47 (inactive)
CAQASLLKVPAGNASASA [HC612],-0.764 (inactive),-0.112 (inactive),0.0537 (inactive)
CALLAPITAYAGNASASA [HC673],-3.12 (inactive),-1.42 (inactive),-1.58 (inactive)
CAHPQRKRRGAGNASASA [FS-538],8.91 (active),10.4 (active),7.34 (active)
CAGYFRIRRGAGNASASA [FS-931],7.65 (active),7.42 (active),7.31 (active)
CARSERNRRGAGNASASA [FS-1406],12.7 (active),13.3 (active),9.9 (active)
CARVQRLRRGAGNASASA [FS-1076],6.03 (active),4.67 (active),4.95 (active)
CARSERSVILAGNASASA [FS-2237],-0.162 (inactive),0.495 (inactive),-1.51 (inactive)
CAEVARLRRGAGNASASA [FS-1122],0.497 (inactive),0.166 (inactive),1.11
CALQVLDSHYAGNASASA [HC1399],0.634 (inactive),0.79 (inactive),-1.28 (inactive)
CALTPPHSAKAGNASASA [HC1416],0.524 (inactive),0.481 (inactive),-0.0828 (inactive)
CASTPCSPHLAGNASASA [HC2539],2.23,-1.13 (inactive),0.314 (inactive)
CALKGSSGGPAGNASASA [HC741],-0.0654 (inactive),-1.8 (inactive),-2.14 (inactive)
CAAKLVALGIAGNASASA [HC863],0.999 (inactive),-2.69 (inactive),0.907 (inactive)
CAVFKRDAHGAGNASASA [FS-3215],-0.773 (inactive),-0.315 (inactive),1.52
CAYLNRKRRGAGNASASA [FS-634],9.69 (active),11.9 (active),7.89 (active)
CAFSSRWGRGAGNASASA [FS-1523],-2.35 (inactive),0.914 (inactive),-0.211 (inactive)
CAYLHRVGRGAGNASASA [FS-390],3.96 (active),5.69 (active),4.8 (active)
CAHLVPVLRGAGNASASA [FS-595],0.989 (inactive),-0.535 (inactive),-1.61 (inactive)
CAVFQRKRRGAGNASASA [FS-1578],12.4 (active),12.7 (active),9.42 (active)
CAIKSRFGRGAGNASASA [FS-541],4.29 (active),4.38 (active),4.05 (active)
CAFPMRGRRGAGNASASA [FS-1454],-0.221 (inactive),-0.337 (inactive),0.17 (inactive)
CAICSRAARGAGNASASA [FS-1534],-0.759 (inactive),0.0398 (inactive),-0.381 (inactive)
CARRGRTGRGAGNASASA [HC904],-0.725 (inactive),-0.224 (inactive),-0.511 (inactive)
CALGIGTVLDAGNASASA [HC824],-0.583 (inactive),0.0553 (inactive),-0.254 (inactive)
CAVVCCSMFYAGNASASA [HC2067],-1.42 (inactive),0.168 (inactive),-1.67 (inactive)
CARYFRKRRGAGNASASA [FS-960],10.2 (active),11.6 (active),9.02 (active)
CAISYRFPRGAGNASASA [FS-37],4.87 (active),7.38 (active),6.94 (active)
CAKKERRPRGAGNASASA [FS-671],1.59,2.08,0.765 (inactive)
